These results are taken from PubChem BioAssay (EPA / NIEHS).

Several values for one entry are separate records, joined by “and”; a condition that tells them apart may be missing. Equal entries are not always repeated. Inconclusive results are not listed. A structure can be active in one record and inactive in another. Activity calls are given as the source filed them. The calls were made as follows, unless noted: active = hit-call score of the fitted dose curve at least 0.9, where 1 is the maximum; inconclusive = response in the unintended direction; inactive = score below 0.9.

As usually defined, the AC50 is the midpoint of the concentration-response curve, whichever way the signal moves.

Assay [1] can be described thus: ATG_TAL_CIS: Attagene CIS-FACTORIAL HepG2 Assay for human TAL Basal Promoter (AID 2282966; active = hit-call score of the fitted dose curve at least 0.9, where 1 is the maximum; inactive = score below 0.9;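 also: background control endpoint measuring basal TAL promoter reporter mRNA not a specific factor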). The following applies: HepG2 Attagene cis-factorial TAL promoter reporter; actives raise or lower the signal. In outline:
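Basal-promoter background-control endpoint from a multiplexed HepG2 reporter panel. Cells were exposed 24 h, then reporter mRNA was read by RT-PCR/CE fluorescence and fitted in both directions relative to DMSO.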

Assay [2] is described as follows: ATG_TGFb_CIS: Attagene CIS-FACTORIAL HepG2 Assay for human Transforming Growth Factor (TGF) (AID 2282967; active = hit-call score of the fitted dose curve at least 0.9, where 1 is the maximum; inactive = score below 0.9). The following applies: HepG2 Attagene CIS TGFb reporter, mRNA transcription; actives raise or lower the signal. The method in brief:
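Cells were dosed for 24 hours, after which total RNA was reverse-transcribed and reporter sequences amplified, labeled and sized by capillary electrophoresis. Activity was fitted in both directions against DMSO.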

Assay [3] has as its target Nuclear receptor subfamily 1 group I member 3 (Homo sapiens) (UniProt Q14994). In words: ATG_CAR_TRANS: Attagene TRANS-FACTORIAL HepG2 Assay for human Constitutive Androstane Receptor (CAR) (AID 2282969).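 Also: activators raise reporter mRNA above DMSO so AC50 marks induction.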 The following applies: HepG2 Attagene TRANS-FACTORIAL CAR reporter. In outline:
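Signal is reporter mRNA induction relative to DMSO, measured 24 h after dosing by RT-PCR with fluorescent primer extension and capillary electrophoresis. Human HepG2 liver cells carried transiently transfected chimeric NR-Gal4/GAL4-UAS reporter constructs.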

In assay [4] the target is X-box-binding protein 1 (Homo sapiens) (UniProt P17861). In words: ATG_Xbp1_CIS: Attagene CIS-FACTORIAL HepG2 Assay for human X-box Binding Protein 1 (XBP1) (AID 2282972; active = hit-call score of the fitted dose curve at least 0.9, where 1 is the maximum; inactive = score below 0.9). The following applies: HepG2 XBP1 cis-element reporter, Attagene multiplex; actives raise or lower the signal. The method in brief:
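Read-out: fluorescent reporter mRNA fragments resolved by capillary electrophoresis after RT-PCR. Human HepG2 liver cells carried transfected cis-promoter reporter units and were exposed to chemicals for 24 hours. Gain or loss of signal fitted relative to DMSO baseline.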

Assay [5] concerns the target Glucocorticoid receptor (Homo sapiens) (UniProt P04150). The experiment in a line: ATG_GR_TRANS: Attagene TRANS-FACTORIAL HepG2 Assay for human Glucocorticoid Receptor (GR) (AID 2282978).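 Also: activators score as hits since higher reporter transcript over DMSO is fitted.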 The following applies: HepG2 Attagene TRANS GR reporter, mRNA transcription. The method in brief: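 Fluorescent capillary-electrophoresis quantitation of reporter mRNA is the readout, taken 24 h after dosing human HepG2 cells carrying transiently transfected GAL4-UAS reporter units activated by chimeric NR-GAL4 fusions; activity scored as induction over DMSO.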

For assay [6], the target named is Bile acid receptor (Homo sapiens) (UniProt Q96RI1). The experiment in a line: ATG_FXR_TRANS: Attagene TRANS-FACTORIAL HepG2 Assay for Farnesoid X Receptor (FXR) (AID 2282979).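 Also: hits raise reporter mRNA above DMSO so AC50 marks FXR activation.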 The following applies: HepG2 Attagene TRANS FXR-GAL4 reporter transcription. The method in brief:
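HepG2 cells were transiently transfected with GAL4-UAS reporters driven by chimeric NR-Gal4 proteins and dosed for 24 h. Reporter mRNA was quantified by RT-PCR, fluorescent labelling, HpaI digestion and capillary electrophoresis, with gain of signal scored versus DMSO.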

The target of assay [7] is Oxysterols receptor LXR-beta (Homo sapiens) (UniProt P55055). The experiment in a line: ATG_LXRb_TRANS: Attagene TRANS-FACTORIAL HepG2 Assay for human Liver X Receptor beta (LXRb) (AID 2282981). The following applies: HepG2 Attagene TRANS GAL4-LXRb reporter, mRNA. The method in brief: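 After 24 h chemical treatment of transfected HepG2 cells carrying exogenous NR-Gal4 chimeras, reporter mRNA was quantified by fluorescent RT-PCR and capillary electrophoresis; activity taken as increase over DMSO controls.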
Sequence of Oxysterols receptor LXR-beta (Homo sapiens) (P55055 whole entry, looked up, the tested form may be a part): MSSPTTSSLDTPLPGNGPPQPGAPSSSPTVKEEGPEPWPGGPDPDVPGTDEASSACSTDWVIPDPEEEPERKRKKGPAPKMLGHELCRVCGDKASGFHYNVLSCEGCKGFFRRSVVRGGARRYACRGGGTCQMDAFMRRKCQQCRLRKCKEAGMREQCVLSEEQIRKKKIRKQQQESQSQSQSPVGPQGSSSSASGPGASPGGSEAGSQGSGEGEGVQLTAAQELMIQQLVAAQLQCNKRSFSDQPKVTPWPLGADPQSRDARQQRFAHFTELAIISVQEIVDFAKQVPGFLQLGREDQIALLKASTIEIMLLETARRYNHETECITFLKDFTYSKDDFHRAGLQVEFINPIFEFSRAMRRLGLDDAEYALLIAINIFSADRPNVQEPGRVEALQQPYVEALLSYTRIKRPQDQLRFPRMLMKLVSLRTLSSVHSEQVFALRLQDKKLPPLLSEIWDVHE

The target in assay [8] is Hepatocyte nuclear factor 4-alpha (Homo sapiens) (UniProt P41235). In words: ATG_HNF4a_TRANS: Attagene TRANS-FACTORIAL HepG2 Assay for human Hepatocyte Nuclear Factor 4 alpha (HNF4a) (AID 2282982). The following applies: HepG2 HNF4a transactivation reporter, mRNA readout. In outline:
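Activity of an exogenous HNF4a–Gal4 fusion scored as induced GAL4-UAS reporter transcripts after 24 h chemical exposure of transfected human HepG2 cells. Read-out via RT-PCR with 6-FAM labelling and capillary electrophoresis; rise over DMSO baseline.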

Assay [9] in a line: ATG_M_06_TRANS: Attagene TRANS-FACTORIAL HepG2 Assay for M06 Transcription Factor (Internal Marker) (AID 2282983). The following applies: HepG2 Attagene TRANS M06 internal marker reporter. In outline:
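mRNA levels of a reporter transcript, quantified as FAM fluorescence on capillary electrophoresis, served as readout. HepG2 cells expressing exogenous GAL4-chimera reporter constructs were exposed for 24 h. Gain of signal over DMSO was evaluated.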

The target in assay [10] is Nuclear receptor subfamily 4 group A member 2 (Homo sapiens) (UniProt P43354). The experiment in a line: ATG_NURR1_TRANS: Attagene TRANS-FACTORIAL HepG2 Assay for human Nuclear Receptor Related Protein 1 (NURR1) (AID 2282985). The following applies: HepG2 Attagene TRANS reporter, mRNA readout. The method in brief:
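Reporter transcript induction, measured by RT-PCR with fluorescent labelling, HpaI digestion and capillary electrophoresis, after 24 hr dosing of human HepG2 cells transiently expressing an exogenous NR-Gal4 fusion with GAL4-UAS-driven reporters; DMSO as baseline.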

Assay [11] concerns the target Transcriptional activator Myb (Homo sapiens) (UniProt P10242). In words: ATG_Myb_CIS: Attagene CIS-FACTORIAL HepG2 Assay for human Myeloblastosis (Myb) Proto-Oncogene Transcription Factor (AID 2282986; active = hit-call score of the fitted dose curve at least 0.9, where 1 is the maximum; inactive = score below 0.9). The following applies: HepG2 Attagene CIS-FACTORIAL Myb reporter transcription; actives raise or lower the signal. The method in brief: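 Reporter transcript levels, quantified by fluorescent RT-PCR and capillary electrophoresis, serve as the read-out. Transfected HepG2 cells carrying cis-promoter reporter units are dosed for 24 hours, and curves are fitted bidirectionally against DMSO controls.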

Assay [12] can be described thus: ATG_VDRE_CIS: Attagene CIS-FACTORIAL HepG2 Assay for human Vitamin D Receptor Element (VDRE) (AID 2282968; active = hit-call score of the fitted dose curve at least 0.9, where 1 is the maximum; inactive = score below 0.9). The following applies: HepG2 VDRE cis-reporter transcription, actives raise or lower the signal. The method in brief:
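Readout is VDRE-driven reporter mRNA reflecting endogenous factor activity in human HepG2 cells, sampled 24 h post-dose. Quantification used labelled RT-PCR products separated by capillary electrophoresis; bidirectional analysis relative to DMSO.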

Assay [13] is described as follows: ATG_GAL4_TRANS: Attagene TRANS-FACTORIAL HepG2 Assay for GAL4 (Internal Marker) (AID 2282976). The following applies: HepG2 Attagene TRANS GAL4 internal marker reporter. The method in brief: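 Background-control readout: GAL4-UAS reporter transcript in transiently transfected HepG2 cells after 24 h compound exposure. Measured by RT-PCR, 6-FAM primer extension, HpaI digest and capillary electrophoresis; gain-of-signal fit versus DMSO.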

Assay [14] can be described thus: ATG_M_19_TRANS: Attagene TRANS-FACTORIAL HepG2 Assay for M19 Transcription Factor (Internal Marker) (AID 2282974). The following applies: HepG2 Attagene TRANS-FACTORIAL M19 internal marker reporter. In outline: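 Fluorescence of 6-FAM-labelled reporter cDNA fragments, separated by capillary electrophoresis, served as the readout. These derived from HepG2 cells carrying transfected GAL4-UAS reporter units after 24 h dosing, with DMSO as negative control.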

Assay [15] concerns the target Estrogen-related receptor gamma (Homo sapiens) (UniProt P62508). The experiment in a line: ATG_ERRg_TRANS: Attagene TRANS-FACTORIAL HepG2 Assay for human Estrogen-Related Receptor gamma (ERRg) (AID 2282977).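 Also: hits increase reporter signal over DMSO so potencies reflect activators.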 The following applies: HepG2 Attagene TRANS reporter, ERRg transactivation. The method in brief:
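Exogenous NR-Gal4 chimera activity measured as reporter transcript induction after 24 h in transiently transfected HepG2 cells. RNA reverse-transcribed, PCR-amplified, 6-FAM-labelled and resolved by capillary electrophoresis; increase over DMSO baseline.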

Assay [16] has as its target Estrogen receptor (Homo sapiens) (UniProt P03372). In words: ATG_ERa_TRANS: Attagene TRANS-FACTORIAL HepG2 Assay for human Estrogen Receptor alpha (ERa) (AID 2282970). The following applies: HepG2 Attagene TRANS ERa GAL4 reporter, mRNA. The method in brief:
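Gal4-fusion ERa transactivation, measured as reporter transcript level in transiently transfected HepG2 cells. Exposure 24 h; RT-PCR plus capillary electrophoresis with fluorescence detection.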

Assay [17] concerns the target Steroid hormone receptor ERR1 (Homo sapiens) (UniProt P11474). The experiment in a line: ATG_ERRa_TRANS: Attagene TRANS-FACTORIAL HepG2 Assay for human Estrogen-Related Receptor alpha (ERRa) (AID 2282971). The following applies: HepG2 Attagene TRANS reporter, ERRa transactivation. In outline:
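HepG2 cells transiently transfected with GAL4-UAS reporter units and chimeric NR-Gal4 constructs; after 24 hour compound incubation, reporter mRNA quantified by RT-PCR, fluorescent labelling and capillary electrophoresis, gain of signal versus DMSO.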

A short description of assay [18]: ATG_M_32_TRANS: Attagene TRANS-FACTORIAL HepG2 Assay for M32 Transcription Factor (Internal Marker) (AID 2282984). The following applies: HepG2 Attagene TRANS M32 internal marker reporter. The method in brief:
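Internal background reporter in transfected HepG2: after 24 h chemical exposure, RNA reverse-transcribed, reporter cDNA amplified, fluorescently labelled and HpaI-cut, then sized by capillary electrophoresis. Gain of signal fitted against DMSO control.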

The target in assay [19] is Androgen receptor (Homo sapiens) (UniProt P10275). The experiment in a line: ATG_AR_TRANS: Attagene TRANS-FACTORIAL HepG2 Assay for human Androgen Receptor (AR) (AID 2282973). The following applies: HepG2 Attagene TRANS-FACTORIAL AR reporter transcription. The method in brief: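 HepG2 cells transiently transfected with AR-Gal4 chimera and GAL4-UAS reporter units; chemical exposure 24 h. Reporter mRNA quantified by RT-PCR with fluorescent labelling and capillary electrophoresis; gain-of-signal fitted against DMSO.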

Sequence of Nuclear receptor subfamily 4 group A member 2 (Homo sapiens) (P43354 whole entry, looked up, the tested form may be a part): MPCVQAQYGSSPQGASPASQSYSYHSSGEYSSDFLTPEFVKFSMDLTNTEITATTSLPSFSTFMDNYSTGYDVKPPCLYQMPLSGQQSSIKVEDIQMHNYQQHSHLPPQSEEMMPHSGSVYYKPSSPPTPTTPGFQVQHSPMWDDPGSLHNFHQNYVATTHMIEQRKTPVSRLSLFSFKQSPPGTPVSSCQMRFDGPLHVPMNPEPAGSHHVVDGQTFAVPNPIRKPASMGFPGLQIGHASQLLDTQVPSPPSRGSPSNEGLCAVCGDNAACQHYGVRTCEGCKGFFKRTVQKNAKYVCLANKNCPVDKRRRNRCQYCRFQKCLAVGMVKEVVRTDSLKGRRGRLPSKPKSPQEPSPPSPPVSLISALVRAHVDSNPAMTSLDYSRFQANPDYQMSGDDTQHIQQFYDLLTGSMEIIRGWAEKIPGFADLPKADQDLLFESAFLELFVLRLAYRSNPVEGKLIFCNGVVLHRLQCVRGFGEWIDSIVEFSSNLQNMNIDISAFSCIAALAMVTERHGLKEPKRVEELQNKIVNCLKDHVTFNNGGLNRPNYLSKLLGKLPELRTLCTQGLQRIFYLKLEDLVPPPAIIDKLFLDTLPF
Sequence of Bile acid receptor (Homo sapiens) (Q96RI1 whole entry, looked up, the tested form may be a part): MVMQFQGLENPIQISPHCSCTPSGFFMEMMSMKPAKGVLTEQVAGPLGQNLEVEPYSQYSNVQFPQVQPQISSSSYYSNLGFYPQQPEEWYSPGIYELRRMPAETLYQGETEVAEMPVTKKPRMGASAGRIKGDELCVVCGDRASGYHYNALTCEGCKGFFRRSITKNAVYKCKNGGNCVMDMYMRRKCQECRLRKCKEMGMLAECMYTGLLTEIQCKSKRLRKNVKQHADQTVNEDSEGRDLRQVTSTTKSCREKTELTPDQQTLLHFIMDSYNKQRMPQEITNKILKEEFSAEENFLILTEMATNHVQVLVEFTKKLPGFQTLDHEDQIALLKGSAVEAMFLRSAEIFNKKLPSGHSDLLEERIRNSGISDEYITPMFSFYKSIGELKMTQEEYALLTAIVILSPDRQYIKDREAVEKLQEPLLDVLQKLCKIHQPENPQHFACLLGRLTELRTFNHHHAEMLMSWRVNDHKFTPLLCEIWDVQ
Sequence of X-box-binding protein 1 (Homo sapiens) (P17861 whole entry, looked up, the tested form may be a part): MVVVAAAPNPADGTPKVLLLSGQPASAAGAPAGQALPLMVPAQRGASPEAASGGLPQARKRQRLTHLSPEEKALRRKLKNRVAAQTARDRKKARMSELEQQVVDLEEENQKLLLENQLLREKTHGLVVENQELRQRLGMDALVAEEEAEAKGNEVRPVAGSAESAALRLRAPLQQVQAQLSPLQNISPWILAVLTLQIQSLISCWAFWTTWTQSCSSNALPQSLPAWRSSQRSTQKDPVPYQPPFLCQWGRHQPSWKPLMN
Sequence of Glucocorticoid receptor (Homo sapiens) (P04150 whole entry, looked up, the tested form may be a part): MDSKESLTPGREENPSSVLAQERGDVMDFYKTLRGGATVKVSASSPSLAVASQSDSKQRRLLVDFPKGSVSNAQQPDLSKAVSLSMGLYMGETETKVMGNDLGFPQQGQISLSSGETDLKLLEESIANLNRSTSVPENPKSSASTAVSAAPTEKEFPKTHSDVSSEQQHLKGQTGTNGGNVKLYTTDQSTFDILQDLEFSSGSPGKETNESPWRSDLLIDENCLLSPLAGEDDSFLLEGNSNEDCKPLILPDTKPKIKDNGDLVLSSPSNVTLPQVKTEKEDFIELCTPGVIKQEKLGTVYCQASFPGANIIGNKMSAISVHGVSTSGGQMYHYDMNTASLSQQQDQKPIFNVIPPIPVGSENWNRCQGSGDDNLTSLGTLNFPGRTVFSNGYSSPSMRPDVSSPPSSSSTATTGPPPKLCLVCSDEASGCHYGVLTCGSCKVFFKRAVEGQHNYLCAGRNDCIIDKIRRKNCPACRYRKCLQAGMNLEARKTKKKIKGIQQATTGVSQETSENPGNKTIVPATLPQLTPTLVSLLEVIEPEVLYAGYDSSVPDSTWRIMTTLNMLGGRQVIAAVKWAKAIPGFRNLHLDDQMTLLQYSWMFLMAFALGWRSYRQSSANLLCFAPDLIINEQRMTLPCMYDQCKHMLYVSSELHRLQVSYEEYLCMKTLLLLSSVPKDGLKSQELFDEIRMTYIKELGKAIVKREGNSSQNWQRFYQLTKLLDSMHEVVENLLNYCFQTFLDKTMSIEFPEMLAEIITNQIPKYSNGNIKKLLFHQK
Sequence of Transcriptional activator Myb (Homo sapiens) (P10242 whole entry, looked up): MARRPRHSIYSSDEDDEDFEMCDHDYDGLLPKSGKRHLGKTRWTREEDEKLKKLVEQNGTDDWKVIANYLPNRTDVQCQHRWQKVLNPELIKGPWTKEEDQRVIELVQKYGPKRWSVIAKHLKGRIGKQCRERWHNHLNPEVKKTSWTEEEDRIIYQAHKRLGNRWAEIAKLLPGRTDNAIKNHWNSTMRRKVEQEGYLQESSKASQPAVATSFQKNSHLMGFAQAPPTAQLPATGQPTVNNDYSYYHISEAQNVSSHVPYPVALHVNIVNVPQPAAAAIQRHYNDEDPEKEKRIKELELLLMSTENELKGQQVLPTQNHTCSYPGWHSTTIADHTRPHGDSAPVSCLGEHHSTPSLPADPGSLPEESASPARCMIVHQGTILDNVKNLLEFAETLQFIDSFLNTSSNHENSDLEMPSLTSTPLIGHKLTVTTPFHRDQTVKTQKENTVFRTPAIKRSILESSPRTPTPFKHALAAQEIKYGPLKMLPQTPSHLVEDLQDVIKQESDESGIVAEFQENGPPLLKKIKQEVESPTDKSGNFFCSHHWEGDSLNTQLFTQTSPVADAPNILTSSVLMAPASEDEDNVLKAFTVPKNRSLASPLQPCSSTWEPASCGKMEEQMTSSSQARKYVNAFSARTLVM
Sequence of Nuclear receptor subfamily 1 group I member 3 (Homo sapiens) (Q14994 whole entry, looked up, the tested form may be a part): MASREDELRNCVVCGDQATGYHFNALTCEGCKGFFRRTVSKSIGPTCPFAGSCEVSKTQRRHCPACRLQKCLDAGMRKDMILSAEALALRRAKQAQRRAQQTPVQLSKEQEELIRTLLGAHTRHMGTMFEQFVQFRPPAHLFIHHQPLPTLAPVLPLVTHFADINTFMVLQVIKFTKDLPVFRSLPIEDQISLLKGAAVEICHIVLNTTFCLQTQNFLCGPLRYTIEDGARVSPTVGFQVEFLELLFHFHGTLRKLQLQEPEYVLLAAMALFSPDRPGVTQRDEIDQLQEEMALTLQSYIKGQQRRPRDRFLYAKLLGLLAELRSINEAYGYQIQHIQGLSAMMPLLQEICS
Sequence of Hepatocyte nuclear factor 4-alpha (Homo sapiens) (P41235 whole entry, looked up, the tested form may be a part): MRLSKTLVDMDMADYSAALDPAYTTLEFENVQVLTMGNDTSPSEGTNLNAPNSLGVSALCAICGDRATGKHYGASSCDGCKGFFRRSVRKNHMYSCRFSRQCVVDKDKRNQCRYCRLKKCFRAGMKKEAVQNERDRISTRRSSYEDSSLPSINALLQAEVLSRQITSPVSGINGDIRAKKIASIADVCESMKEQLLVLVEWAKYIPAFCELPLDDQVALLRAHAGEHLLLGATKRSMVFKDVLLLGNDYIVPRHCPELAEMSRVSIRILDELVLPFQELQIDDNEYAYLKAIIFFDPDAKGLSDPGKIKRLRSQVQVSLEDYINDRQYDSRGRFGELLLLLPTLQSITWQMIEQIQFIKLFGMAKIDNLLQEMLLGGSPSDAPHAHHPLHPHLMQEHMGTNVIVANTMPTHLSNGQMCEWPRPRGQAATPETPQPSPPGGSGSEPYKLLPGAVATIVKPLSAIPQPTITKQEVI
Sequence of Estrogen-related receptor gamma (Homo sapiens) (P62508 whole entry, looked up, the tested form may be a part): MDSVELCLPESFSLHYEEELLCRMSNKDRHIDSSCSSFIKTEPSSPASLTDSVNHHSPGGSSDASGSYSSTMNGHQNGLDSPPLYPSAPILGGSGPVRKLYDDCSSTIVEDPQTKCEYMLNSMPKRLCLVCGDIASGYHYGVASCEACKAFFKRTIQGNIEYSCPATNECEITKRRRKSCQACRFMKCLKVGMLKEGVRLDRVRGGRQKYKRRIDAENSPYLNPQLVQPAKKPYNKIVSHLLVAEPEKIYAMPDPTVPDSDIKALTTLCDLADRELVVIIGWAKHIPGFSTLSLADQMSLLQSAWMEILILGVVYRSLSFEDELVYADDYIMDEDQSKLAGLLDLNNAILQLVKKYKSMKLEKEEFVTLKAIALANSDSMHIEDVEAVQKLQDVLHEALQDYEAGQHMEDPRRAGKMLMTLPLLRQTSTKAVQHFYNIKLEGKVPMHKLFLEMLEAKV
Sequence of Steroid hormone receptor ERR1 (Homo sapiens) (P11474 whole entry, looked up, the tested form may be a part): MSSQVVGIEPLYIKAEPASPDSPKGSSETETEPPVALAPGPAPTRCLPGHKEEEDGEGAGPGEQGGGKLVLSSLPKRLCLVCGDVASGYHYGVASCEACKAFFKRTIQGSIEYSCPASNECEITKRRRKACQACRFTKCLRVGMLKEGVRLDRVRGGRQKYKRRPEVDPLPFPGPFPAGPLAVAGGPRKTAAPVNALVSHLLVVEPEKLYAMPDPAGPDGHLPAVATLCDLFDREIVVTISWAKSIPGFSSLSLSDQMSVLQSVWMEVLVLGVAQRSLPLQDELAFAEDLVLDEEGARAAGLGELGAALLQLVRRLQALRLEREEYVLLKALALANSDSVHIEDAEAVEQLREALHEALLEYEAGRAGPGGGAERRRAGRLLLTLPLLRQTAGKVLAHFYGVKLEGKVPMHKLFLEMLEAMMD

In the case of `Oc1c(Cl)c(Cl)c(Cl)c(Cl)c1Cl`, the AC50 in assay [1] is 26.4 µM (active); in assay [2] it was 13.2 µM (active); in [4], 29.5 µM (active) and 19 µM (active) and 74.2 µM (active). For the same compound, the result in assay [1], in [2], in assay [3], in assay [5], in assay [6] and in assay [7] was inactive. Moreover, the outcome in assay [8], in assay [9], in assay [10] and in assay [11] was inactive.
For the compound `Cc1ccccc1[N+](=O)[O-]`, the result in assay [1], in [2], in [12], in [3], in assay [4] and in assay [13] was inactive. Moreover, the result in [9] and in [11] was inactive.
As for `C[C@]12CCC(=O)C=C1CC[C@@H]1[C@@H]2CC[C@@]2(C)[C@H]1CC[C@]2(C)O`, the outcome in assay [1], in assay [2], in assay [12], in assay [3], in [4] and in assay [14] was inactive. For the same compound, the result in assay [13], in [5], in [6], in assay [7], in [8] and in [9] was inactive. The call in assay [10] and in assay [11] was inactive. Besides, the AC50 in assay [12] is 18.2 µM (active).
Regarding `Cc1cc(O)ccc1Cl`, the compound was classed as inactive in assay [1], in assay [2], in assay [12], in assay [4], in assay [14] and in [15]. The result in assay [5], in [6], in assay [8], in [9] and in [11] was inactive.
Consider `OCC(O)CO`, for which the compound was called inactive in assay [1], in assay [2], in [12], in [17], in [4] and in assay [14]. For the same compound, the result in [15], in assay [5], in [6], in assay [7], in assay [18] and in [10] was inactive. In addition, the outcome in assay [11] was inactive. The AC50 in [16] is 85.1 µM (active).
With `O=C(NC(=O)c1c(F)cccc1F)Nc1cc(Cl)c(OC(F)(F)C(F)F)c(Cl)c1`, the result in assay [1], in assay [2], in assay [3], in assay [4], in assay [19] and in assay [13] was inactive. Moreover, the compound was called inactive in [9] and in assay [11].
In the case of `CCOCCOC(C)=O`, the call in assay [1], in assay [2], in assay [12], in assay [4], in assay [9] and in assay [10] was inactive. Further, in [11], the result was inactive.
For `COc1ccc(O)c(C(C)(C)C)c1`, the result in assay [1], in [2], in assay [3], in assay [5], in assay [6] and in assay [9] was inactive. The call in [11] was inactive. In addition, the AC50 was 58.7 µM (active) in assay [12] and 100 µM (active) in [4].
